PubChem BioAssay (Tox21)
Inconclusive results are not listed. Where a call stands in place of a potency, no number is given. Active and inactive are the calls of the source. The call rests on the fitted dose curve; in most records, active means well fitted cell-killing curve with a large enough effect in the repeat runs; inconclusive means weak or mixed curves; inactive means no such curve, though single readings can be large or run the other way.
Potency means the concentration at half of the fitted maximal effect.

Assay: qHTS assay for identifying genotoxic compounds that show differential cytotoxicity against isogenic chicken DT40 cell lines with known DNA damage response pathways - Rad54/Ku70 mutant cell line (AID 743015); further: nearly all actives have a fitted effect of over 60% in size
Details: DT40 Rad54/Ku70 mutant viability, CellTiter-Glo, 40 h; series mostly up to 66.8 µM
Excerpt: National Center for Advancing Translational Sciences [NCATS]
NIH Chemical Genomics Center [NCGC]
U.S. Environmental Protection Agency [EPA]
National Institutes of Environmental Health Sciences [NIEHS]
National Toxicology Program [NTP]
U.S. Food and Drug Administration [FDA]
DNA repair pathways play a critical role in cellular homeostasis by repairing DNA damage induced by endogenous processes and xenobiotics. Isogenic chicken DT40 cell lines deficient in different DNA repair pathways can be used to identify genotoxic compounds and aid in characterizing the nature of the DNA damage induced. Two DNA repair-deficient cell lines with disrupted genes, Rad54/Ku70 or Rev3, were used to screen the Tox21 10K compound library. Possible genotoxicity was based on the presence of a significant increase in cytotoxicity in one or more of the DNA repair-deficient cell lines compared to that observed in the parental DNA repair-proficient cell line. CellTiter Glo viability assay (Promega, Madison, WI) was used to measure cell viability in these cells after compound treatment. This assay includes the data from the Rad54/Ku70 mutant cell line.
Tox21 Assay Protocol Summary:
300 DT40 mutant cells in 5 uL/well were dispensed into white, solid-bottom 1536-well plates using a Multidrop Combi (ThermoFisher Scientific, Waltham, MA) dispenser. After the assay plates were incubated at 37 C/5% CO2 for approximately 0.5 hour, 23 nL of compounds dissolved in DMSO, positive controls or DMSO only was transferred into the assay plate by a pintool work station (Kalypsys, San Diego, CA). The assay plates were incubated at 37 C/5% CO2 for 40 hours. After 5 uL per well of CellTiter-Glo reagent was added into each well of the assay plates, the plates were incubated for 30 min at room temperature and the luminescence intensity of the plates was measured using a ViewLux (PerkinElmer, Shelton, CT) plate reader.
With `CC(C)CN(C[C@@H](OP(=O)(O)O)[C@H](Cc1ccccc1)NC(=O)O[C@H]1CCOC1)S(=O)(=O)c1ccc(N)cc1` the Potency was “inactive”.
In the case of `CCCOc1ccc2nc(NC(=O)OC)sc2c1`, the Potency is reported as 3.35 µM (active).
With `Cc1cc(-n2c(=O)[nH]c(=O)n(C)c2=O)ccc1Oc1ccc(S(=O)(=O)C(F)(F)F)cc1` the Potency was 26.6 µM (active).
With `Cn1nnnc1SCC1=C(C(=O)O)N2C(=O)[C@@H](NC(=O)[C@H](O)c3ccccc3)[C@H]2SC1` the Potency was “inactive”.
With `COc1cc(-c2ccc(-[n+]3nc(-c4ccccc4)nn3-c3ccc([N+](=O)[O-])cc3)c(OC)c2)ccc1-[n+]1nc(-c2ccccc2)nn1-c1ccc([N+](=O)[O-])cc1` the Potency was 5.31 µM (active).
For `C[C@@H]1CCC2[C@@H](C)[C@@H](O)O[C@@H]3O[C@@]4(C)CC[C@@H]1[C@@]23OO4` (stereo not given in full), the Potency was 0.0473 µM (active).
For `CC1CS(=O)(=O)CCN1/N=C/c1ccc([N+](=O)[O-])o1` (stereo not given), the Potency was “inactive”.
For `COc1cc(C[C@@H]2NCCc3cc(O)c(O)cc32)cc(OC)c1OC`, the Potency was “inactive”.
With `O=C(O)CO.[NH2-].[NH2-].[Pt+2]` the Potency was “inactive”.
With `CC(C)(CO)[C@@H](O)C(=O)NCCCC(=O)O` the Potency was “inactive”.
With `CN1CCCC(CN2c3ccccc3Sc3ccccc32)C1` (stereo not given) the Potency was 9.44 µM (active).
For `CNC(=O)[C@H](Cc1c[nH]c2ccccc12)NC(=O)[C@@H](CC(=O)NO)CC(C)C`, the Potency was 33.5 µM (active).
For `C[C@H](/C=C/[C@H](C)C(C)(C)O)[C@H]1CC[C@H]2/C(=C/C=C3C[C@@H](O)C[C@H](O)C3)CCC[C@]12C`, the Potency was “inactive”.
With `CCN(CC)CCOc1ccc2nc(N(C)C)sc2c1` the Potency was 2.11 µM (active).
In the case of `CC(C)(C)NC[C@H](O)COc1ccccc1C1CCCC1`, the Potency is reported as 10.1 µM (active).
In the case of `CCC(=O)NS(=O)(=O)c1ccc(-c2c(-c3ccccc3)noc2C)cc1`, the Potency is reported as “inactive”.
In the case of `CC[N+](C)(C)Cc1ccccc1Br`, the Potency is reported as “inactive”.
For `CCCC(=O)Nc1c(I)cc(I)c(CC(CC)C(=O)O)c1I` (stereo not given), the Potency was “inactive”.
In the case of `COC(=O)CCC(=O)CN`, the Potency is reported as “inactive”.
With `CO[C@H]1[C@@H](O)[C@H](N)[C@@H](O[C@H]2O[C@H]([C@H](C)N)CC[C@H]2N)[C@H](O)[C@@H]1N(C)C(=O)CN` the Potency was “inactive”.
With `CCCCCCCCCCCCOCCCN` the Potency was “inactive”.
For `C=CCSSSCC=C`, the Potency was “inactive”.
For `CCC(=O)OCC(=O)[C@@]1(OC(=O)CC)[C@@H](C)C[C@H]2[C@@H]3CCC4=CC(=O)C=C[C@]4(C)[C@@]3(Cl)[C@@H](O)C[C@@]21C`, the Potency was 13.3 µM (active).
For `CC1(C)S[C@@H]2[C@H](NC(=O)C(N)c3ccccc3)C(=O)N2[C@H]1C(=O)OC1OC(=O)c2ccccc21` (stereo not given in full), the Potency was “inactive”.
In the case of `O=C(Nc1ccc(/C=C/c2ccc(NC(=O)c3cc(S(=O)(=O)O)c4cccnc4c3O)cc2S(=O)(=O)O)c(S(=O)(=O)O)c1)c1cc(S(=O)(=O)O)c2cccnc2c1O`, the Potency is reported as 29.8 µM (active).
In the case of `CC1=C(/C=C/C(C)=C/C=C/C(C)=C/C=C/C=C(C)/C=C/C=C(C)/C=C/C2=C(C)C[C@@H](O)CC2(C)C)C(C)(C)C[C@H](O)C1`, the Potency is reported as 11.9 µM (active).
In the case of `O=P(O)(O)C(O)(Cc1cnc2ccccn12)P(=O)(O)O`, the Potency is reported as “inactive”.
For `CCCC1([C@H](O)C/C=C/[C@H]2[C@H](O)CC(=O)[C@@H]2CCCCCCC(=O)OC)CCC1`, the Potency was 13.3 µM (active).
In the case of `O=C(O)CCC/C=C\C[C@@H]1[C@@H](/C=C/[C@@H](O)COc2cccc(C(F)(F)F)c2)[C@H](O)C[C@@H]1O`, the Potency is reported as “inactive”.
For `CC(C)N=c1cc2n(-c3ccc(Cl)cc3)c3ccccc3nc-2cc1Nc1ccc(Cl)cc1`, the Potency was 12.7 µM (active).
For `COC(=O)C1=C(C#N)NC(C)=C(C(=O)OC(C)C)C1c1cccc([N+](=O)[O-])c1` (stereo not given), the Potency was 18.8 µM (active).
With `CO[C@@H]1[C@@H](O[C@@H]2O[C@H](C)[C@@H](O[C@H]3C[C@@](C)(O)[C@@H](OC(=O)CC(C)C)[C@H](C)O3)[C@H](N(C)C)[C@H]2O)[C@@H](CC=O)C[C@@H](C)C(=O)/C=C/C2OC2C[C@@H](C)OC(=O)C[C@H]1OC(C)=O` (stereo not given in full) the Potency was 5.31 µM (active).
With `CN1CCN(CCC=C2c3ccccc3Sc3ccc(S(=O)(=O)N(C)C)cc32)CC1` the Potency was 16.8 µM (active).
For `CNC(=O)c1c(I)c(C(=O)NCC(=O)Nc2c(I)c(C(=O)O)c(I)c(C(=O)NCCO)c2I)c(I)c(N(C)C(C)=O)c1I`, the Potency was “inactive”.
In the case of `CC(C)(C)c1ccc(CN2CCN(C(c3ccccc3)c3ccc(Cl)cc3)CC2)cc1` (stereo not given), the Potency is reported as 8.41 µM (active).
For `C[N+]1(C)[C@@H]2CC(OC(=O)C(O)(c3cccs3)c3cccs3)C[C@H]1[C@@H]1O[C@@H]12` (stereo not given in full), the Potency was “inactive”.
In the case of `COc1ccc(/C=C/C(=O)OCCC(C)C)cc1`, the Potency is reported as “inactive”.
For `COC(=O)[C@@H](N)CS`, the Potency was “inactive”.
With `O=c1oc2cc(O)ccc2s1` the Potency was “inactive”.
With `CO[C@H]1C=CO[C@@]2(C)Oc3c(C)c(O)c4c(O)c(c(/C=N/N5CCN(C6CCCC6)CC5)c(O)c4c3C2=O)NC(=O)/C(C)=C\C=C[C@H](C)[C@H](O)[C@@H](C)[C@@H](O)[C@@H](C)[C@H](OC(C)=O)[C@@H]1C` the Potency was 4.22 µM (active).
